High-throughput results (PubChem BioAssay)
PAX8 inh HTS = inhibitors of PAX8-driven TPO luciferase reporter, primary screen, RMG-I cells, single concentration; inhibition, % at 12.6 µM; AID 652154, 2013; SteadyGlo, 24 h; hit rate 1.2% among 360,000;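 active = mean replicate inhibition at least 60% with every replicate also reaching 60%; inconclusive = only one of the two criteria is met; inactive = mean below 60% and not all replicates reaching 60%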;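 also: luciferase light reporting Pax8 driven TPO promoter activity; plate controls were median of neutral control wells for no effect and mitoxantrone controls for full effect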
LGR2 antag = inhibitors of bursicon-induced LGR2 CRE-luciferase signal, primary screen, cell-based, HEK293, CRE-luciferase reporter, bursicon stimulation. hit rate 0.35% among 380,000. inhibition, % at 9.99 µM. Drosophila bursicon receptor LGR2 (rickets). bursicon-stimulated, 4 h. AID 720647, 2013;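 active = drop in luminescence signal, shown as inhibition above about 50% in the replicate tests, limit read from the data, passing the limit was not always enough; inconclusive = probably only some replicates passing the limit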;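 also: agonist challenge used bursicon conditioned medium at about half maximal strength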
Shn3 inh set2 = reduction of Shn3 3'UTR firefly luciferase signal, primary screen, Schnurri-3 inhibitor project, cell-based, Clone20 osteoblasts, set 2; Clone20 osteoblast Shn3 3'UTR firefly luciferase, 24 h; inhibition, % at 12.5 µM; hit rate 0.52% among 360,000;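 active = mean inhibition of at least 75% with every replicate also reaching 75%; inconclusive = mean inhibition at least 75% but some replicate below; inactive = mean inhibition below 75%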;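 also: 0% = median of neutral control wells and 100% = pilot-screen positive control compound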
LMP1 NFkB inh = EBV LMP1-driven NF-kappaB luciferase reporter inhibitors, primary screen, cell-based, luminescence, single point; LMP1-induced NF-kappaB luciferase reporter cells; hit rate 0.69% among 350,000; AID 504558, 2011; inhibition, % at 12.5 µM; in the data active = inhibition above about 41%; inconclusive = no clear call, values can overlap the other calls;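 also: 0% = neutral control wells and 100% = reference inhibitor control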
EWS-Fli inh = EWS/Fli-driven NR0B1 reporter inhibitors, primary screen, A673 cells, NR0B1 luciferase, luminescence, MLPCN library | inhibition, % at 12.6 µM | hit rate 0.67% among 350,000 | viability-normalised;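 active = mean inhibition of at least 50% after viability correction, with every replicate also passing that limit; inconclusive = mean reaches 50% but only one of two replicates passes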;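 also: firefly luciferase signal divided by Alamar Blue viability fluorescence both relative to DMSO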
MITF TRPM1 inh = inhibitors of MITF-dependent TRPM1 promoter reporter, primary screen, cell-based, SK-MEL-5, single point, luciferase. SK-MEL-5 TRPM1 promoter luciferase, 24 h. hit rate 0.83% among 330,000. inhibition, % at 12.5 µM. AID 488899, 2010;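 active = mean inhibition across replicates of 60% or more, whatever share of single replicates reaches that level; inconclusive = some that reach 60%, reason not given; inactive = mean inhibition across replicates below 60%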
* hit, by the source's call; ! = not confirmed by another sample. A selection: hits, their analogues and other compounds. The true share with any hit is near 2.2%.

Screening Cc1cc(N=Cc2c(O)n(-c3ccc4c(c3)OCO4)c(=O)c3ccccc23)ccn1 returned PAX8 inh HTS 16, Shn3 inh set2 40, LMP1 NFkB inh -2 and MITF TRPM1 inh 75*.
CC(=O)N1[C@@H](CO)[C@H](c2ccc(-c3ccccc3)cc2)[C@@H]1CNC(=O)C1CC1 was read as PAX8 inh HTS 4, LGR2 antag -1 and EWS-Fli inh 3.
Screening OC1C(O)C(O)C(O)C(O)C1O (stereo unspecified) returned PAX8 inh HTS -4, LGR2 antag 0, Shn3 inh set2 4, LMP1 NFkB inh 91*!, EWS-Fli inh 4 and MITF TRPM1 inh 9.
Screening CCCCn1c(=N)n(CCOc2ccc(C)cc2)c2ccccc21 returned PAX8 inh HTS -14, LGR2 antag -18, Shn3 inh set2 32, LMP1 NFkB inh -1 and MITF TRPM1 inh 64*.
CC[N+](CC)(CC)CCOc1ccc(/C=C/c2ccccc2)cc1 was read as PAX8 inh HTS 96*, LGR2 antag 16, Shn3 inh set2 12, LMP1 NFkB inh 4, EWS-Fli inh 7 and MITF TRPM1 inh 14.
Screening CC(=O)Nc1ccc(NC(=O)c2ccc(NS(=O)(=O)c3cc(C(C)(C)C)cc(C)c3C)cc2)cc1 returned PAX8 inh HTS 68*, LGR2 antag 3, Shn3 inh set2 -3, LMP1 NFkB inh 1, EWS-Fli inh 9 and MITF TRPM1 inh 1.
`CN(C)c1cc[n+](CC(=O)Nc2cccc([N+](=O)[O-])c2)cc1` gave PAX8 inh HTS -49, LGR2 antag 6, Shn3 inh set2 6, LMP1 NFkB inh 4, EWS-Fli inh 11 and MITF TRPM1 inh 1.
For C[C@@H]1CCCCO[C@@H](CN(C)C(=O)Cc2ccccc2)[C@@H](C)CN([C@H](C)CO)C(=O)c2cc(NC(=O)Nc3ccccc3)ccc2O1 the results were PAX8 inh HTS -7, LGR2 antag 9 and EWS-Fli inh -6.
`COc1ccc(N(C(=O)c2ccncc2)S(=O)(=O)c2ccc3c4c(cccc24)C(=O)N3C)cc1` gave PAX8 inh HTS -5, LGR2 antag 72*, Shn3 inh set2 24, LMP1 NFkB inh -1, EWS-Fli inh 2 and MITF TRPM1 inh 23.
For O=C(NC12CC3CC(CC(C3)C1)C2)c1ccc([N+](=O)[O-])o1 the results were PAX8 inh HTS 98*, LGR2 antag 7, Shn3 inh set2 -2, LMP1 NFkB inh -2, EWS-Fli inh 17 and MITF TRPM1 inh 63*.
`Cc1ccc(C)c(NC(=O)CN(C)C(=O)c2cccc(S(=O)(=O)N3CCN(Cc4ccccc4)CC3)c2)c1` gave PAX8 inh HTS 39, LGR2 antag 15, Shn3 inh set2 87*, LMP1 NFkB inh 15 and MITF TRPM1 inh 11.
For Cc1ccc(S(=O)(=O)N[C@@H]2C=C[C@@H](CC(=O)N3CCC(Cc4ccccc4)CC3)O[C@@H]2CO)cc1 the results were PAX8 inh HTS 90*, LGR2 antag -3 and EWS-Fli inh 18.
`O=C(Nc1ccc([N+](=O)[O-])cc1)Nc1ccc(N2CCOCC2)c2nonc12` gave PAX8 inh HTS -15, LGR2 antag 67*, Shn3 inh set2 23, LMP1 NFkB inh 20, EWS-Fli inh 12 and MITF TRPM1 inh -5.
`Clc1ccc(-c2nnc(Sc3nc4ccccc4o3)c3ccccc23)cc1` gave LGR2 antag 9, Shn3 inh set2 -24, LMP1 NFkB inh -15, EWS-Fli inh 2 and MITF TRPM1 inh -22.
`Cc1ccc(OCC(=O)c2cc(C)n(-c3ccccc3)c2C)c([N+](=O)[O-])n1` gave PAX8 inh HTS 4, LGR2 antag -27, Shn3 inh set2 49, LMP1 NFkB inh 66* and MITF TRPM1 inh 37.
Screening C[C@@H]1CN([C@H](C)CO)C(=O)c2cc(NS(=O)(=O)c3ccc(Cl)cc3)ccc2O[C@@H](C)CCCCO[C@@H]1CN(C)S(=O)(=O)c1ccccc1 returned PAX8 inh HTS 23, LGR2 antag 15 and EWS-Fli inh 4.
For CCCNC(=O)N1CC2(CN(C(=O)C3CCC3)C2)c2c([nH]c3cc(OC)ccc23)[C@@H]1CO the results were LGR2 antag -17 and EWS-Fli inh 0.
O=C(c1ccc(COc2ccccc2Cl)o1)N1CCOCC1 was read as PAX8 inh HTS -20, LGR2 antag -5, Shn3 inh set2 -1, LMP1 NFkB inh -8, EWS-Fli inh -5 and MITF TRPM1 inh -3.
For Cc1ccccc1OCCOC(=O)c1c(-c2ccccc2)noc1C the results were PAX8 inh HTS 28, LGR2 antag -7, Shn3 inh set2 21, LMP1 NFkB inh 0, EWS-Fli inh 58* and MITF TRPM1 inh 20.
COC(=O)C1=C(SC)N(c2ccc(OC)cc2)C(c2ccccc2)CC1=O (stereo unspecified) was read as PAX8 inh HTS 18, LGR2 antag -8, Shn3 inh set2 -8, LMP1 NFkB inh 7, EWS-Fli inh -2 and MITF TRPM1 inh 0.
Cc1ccc(S(=O)(=O)N2CCN(c3ncnc4sccc34)CC2)cc1C was read as PAX8 inh HTS 29, LGR2 antag 0, Shn3 inh set2 88*, LMP1 NFkB inh 18, EWS-Fli inh 36 and MITF TRPM1 inh 44.
Screening O=C(Nc1ccc(OCC(=O)N2CCOCC2)cc1)c1ccccc1Cl returned PAX8 inh HTS -13, LGR2 antag 24, Shn3 inh set2 -44, LMP1 NFkB inh 51*, EWS-Fli inh -19 and MITF TRPM1 inh -39.
For COC(=O)c1ccc(C(=O)NC2CCCc3c2cnn3-c2cc(F)cc(F)c2)nc1 (stereo unspecified) the results were PAX8 inh HTS -6, LGR2 antag -3, Shn3 inh set2 -5, LMP1 NFkB inh 6, EWS-Fli inh 53* and MITF TRPM1 inh 22.
`CCNC(=O)C[C@@H]1CC[C@@H]2[C@H](COc3ccc(NC(=O)c4ccc(C(F)(F)F)cc4)cc3C(=O)N2C)O1` gave PAX8 inh HTS 2, LGR2 antag -24 and EWS-Fli inh -19.
Screening Cc1cccc(S(=O)(=O)N2CCCCN3[C@@H](CO)[C@@H](c4ccc(-c5cccnc5)cc4)[C@@H]3C2)c1 returned PAX8 inh HTS -24 and LGR2 antag -10.
`C[C@@H]1CCCCO[C@@H](CN(C)C(=O)Nc2ccc(F)cc2)[C@@H](C)CN([C@H](C)CO)C(=O)c2cc(NC(=O)C3CCCCC3)ccc2O1` gave PAX8 inh HTS 14, LGR2 antag 4 and EWS-Fli inh 7.
Screening COc1ccc(-c2ccc(SC)nn2)cc1 returned PAX8 inh HTS -10, LGR2 antag 83*, Shn3 inh set2 40, LMP1 NFkB inh 38, EWS-Fli inh 58* and MITF TRPM1 inh 25.
COc1ccccc1/C=C/C=C1\Oc2c(ccc(O)c2CN(C)C)C1=O was read as PAX8 inh HTS -5, LGR2 antag -10, Shn3 inh set2 -2, LMP1 NFkB inh -14, EWS-Fli inh -8 and MITF TRPM1 inh 13.
